A short description of test [1]: reducers of endogenous Her2 protein level, primary screen, SKBR3 breast tumor cells, AlphaScreen, ATP viability (AID 461;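 active = Her2 level under about 52% in both replicate screens, with viability over 70% of control, limit read from the data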;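 for Her2 level: lower value means less Her2 protein in the cells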;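 for viability: percent of carrier control wells set as 100% viability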). The note with it: 18-24 h, measured here: SKBR3 viability, ATP luminescence, at 10 µM.
Test [2] has as its target Receptor tyrosine-protein kinase erbB-2 (Homo sapiens) (UniProt P04626). The description is as above. To be noted: 18-24 h, at 10 µM, stronger effect = lower value.
The nature of test [3]: SK-BR-3 cell growth inhibitors, pilot screen, 24 h, human (AID 572;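 active = viability at or below 10% of carrier control in both of two separate runs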;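 note: compound exposure lasted between 18 and 24 h rather than exactly 24 h; 100% = carrier-treated control wells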). To be noted: SK-BR-3 viability, CellTiter-Glo luminescence, at 10 µM, stronger effect = lower value.
Test [4] is described as follows: HUVEC growth inhibition – cell-based, human, primary screen (AID 575;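 active = viability at or below 30% in both replicate assays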;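 note: 100% = median of untreated cell wells with 0.1% DMSO on each plate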). The note with it: HUVEC proliferation, CellTiter-Glo luminescence, 72 h; at 10 µM; stronger effect = lower value.
The nature of test [5]: growth inhibitors of H69AR lung tumor, primary screen, human, duplicate replicates (AID 580;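 active = viability at or under a set limit in both replicates, limit being median viability minus 3 SD, cut at about 48% in these data, passing the limit was not always enough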;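 note: 100% = mean luminescence of untreated wells and 0% = no signal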). The note with it: H69AR lung tumor cells viability, ATP luminescence, 72 h; at 10 µM; stronger effect = lower value.
A short description of test [6]: reversal of MRP1-mediated doxorubicin resistance, pilot screen, H69AR cells, doxorubicin co-treatment (AID 601;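 active = viability loss from added drug above about 55%, and viability with drug at most 40%, in both replicates, limit read from the data, passing the limit was not always enough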). To be noted: CellTiter-Glo, 72 h, at 10 µM; for differential viability (reversal): stronger effect = higher value.
The nature of test [7]: 384-well plate pilot, post-Golgi transport modulator project, inhibition of yeast transport mutant growth (AID 636; in the data active = inhibition above about 31%). The note with it: absorbance 615 nm, about 18 h, stronger effect = higher value.
Test [8] is described as follows: growth suppression of yeast trafficking mutant, preliminary HTS, modulators of trafficking downstream of Golgi apparatus project, 1536-format plate, OD 615 nm (AID 637; in the data active = inhibition above about 30%). To be noted: yeast transport mutant growth, absorbance 615 nm, 18 h; stronger effect = higher value.
Test [9] can be described thus: OD615 S. cerevisiae growth inhibition, permissive medium, pilot counter-assay, permissive growth control for S. cerevisiae lifespan shortening project (AID 705;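 active = growth inhibition above 25% in both replicates, a cutoff set 3 SD above the mean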). The note with it: OD615, 24 h, at 10 µM, stronger effect = higher value.
Test [10] is described as follows: Restrictive medium S. cerevisiae growth inhibition, OD615, pilot screen of yeast lifespan reduction project, restrictive growth control (AID 706;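 active = growth inhibition above a set limit, 3 SD over mean compound inhibition, in both replicates, cut at about 43% in these data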;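 note: modified DeaD lifespan yeast strain shifted to restrictive glucose medium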). The note with it: OD615, 48 h, at 10 µM, stronger effect = higher value.
Test [11] is described as follows: viability gain of MRP-1-high H69AR cells under doxorubicin, pilot screen, MRP-1 activator project, CellTiter-Glo, duplicate (AID 807;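 active = viability increase at or above a cutoff of the median across tested compounds plus 3 SD, cut at about 8.5% in these data, passing the limit was not always enough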;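 note: compound pretreatment 18-22 h then 72 h combined with doxorubicin; 0% = doxorubicin alone and 100% = vehicle without doxorubicin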). The note with it: H69AR viability with doxorubicin, CellTiter-Glo luminescence; at 10 µM; stronger effect = higher value.
Test [12] can be described thus: growth suppression of beta-catenin knockout HCT116, pilot screen, human colon tumor cells (AID 823;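 active = cell viability at or below a set limit in both duplicate runs, the limit being the all-compound median minus 4 SD, cut at about 23% in these data, passing the limit was not always enough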;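 note: 0% = wells killed by 20 µM Hyamine and 100% = untreated DMSO cell wells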). To be noted: CellTiter-Glo, 60 h, at 10 µM, stronger effect = lower value.
Test [13] can be described thus: growth suppression of PTEN-deleted HCT116, pilot screen, cell-based, HCT116 clonal line, CellTiter-Glo (AID 824;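 active = viability at or below 27.92% in each of two runs, the all-compound median minus 4 SD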;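 note: 0% = 20 µM Hyamine control and 100% = vehicle cell control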). To be noted: 60 h, at 10 µM, stronger effect = lower value.
Test [14] can be described thus: inhibitors of the yeast RAM network, pilot screen, dse1pr::URA3 reporter, 5-FOA selection (AID 869;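 active = inhibition over a set limit, the all-compound mean plus 3 SD, in both replicate runs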;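 note: 0% = DMSO wells with no growth and 100% = 10 µM 1-NA-PP1 with full growth; RAM network block rescues cells from 5-FOA so hits raise OD615 growth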). The note with it: S. cerevisiae dse1pr::URA3 5-FOA growth, OD615, 2 d; at 10 µM; stronger effect = higher value; strain carries analog-sensitive mutant Cbk1 kinase.
Test [15] can be described thus: RAM signaling pathway blockade in yeast – S. cerevisiae, Pdr1DBD-CYC8 efflux-inhibited sensitized strain, primary screen (AID 1298).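 Note: 0% = DMSO untreated cells without growth and 100% = 10 µM 1-NA-PP1 full growth; higher means more yeast growth rescued from 5-FOA killing.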 To be noted: S. cerevisiae cbk1-as DSE1-URA3 strain, 5-FOA growth OD615, 2 d; at 50 µM; stronger effect = higher value.
[16] abbreviates: H69AR cells + 2 uM doxorubicin, measured here: viability with 2 uM doxorubicin, stronger effect = lower value.
Setting [17] is: H69AR cells, compound alone cytotoxicity.

Structures are written as SMILES. Inconclusive results are not listed. Activity calls are given as the source filed them.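 Rule for the calls, unless noted: active = RAM network inhibition above 8.4% in each of two replicates, 3 SD over the compound average; inconclusive = above 8.4% inhibition in only one replicate; inactive = 8.4% inhibition or less in each replicate.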

Sequence of Receptor tyrosine-protein kinase erbB-2 (Homo sapiens) (P04626 whole entry, looked up): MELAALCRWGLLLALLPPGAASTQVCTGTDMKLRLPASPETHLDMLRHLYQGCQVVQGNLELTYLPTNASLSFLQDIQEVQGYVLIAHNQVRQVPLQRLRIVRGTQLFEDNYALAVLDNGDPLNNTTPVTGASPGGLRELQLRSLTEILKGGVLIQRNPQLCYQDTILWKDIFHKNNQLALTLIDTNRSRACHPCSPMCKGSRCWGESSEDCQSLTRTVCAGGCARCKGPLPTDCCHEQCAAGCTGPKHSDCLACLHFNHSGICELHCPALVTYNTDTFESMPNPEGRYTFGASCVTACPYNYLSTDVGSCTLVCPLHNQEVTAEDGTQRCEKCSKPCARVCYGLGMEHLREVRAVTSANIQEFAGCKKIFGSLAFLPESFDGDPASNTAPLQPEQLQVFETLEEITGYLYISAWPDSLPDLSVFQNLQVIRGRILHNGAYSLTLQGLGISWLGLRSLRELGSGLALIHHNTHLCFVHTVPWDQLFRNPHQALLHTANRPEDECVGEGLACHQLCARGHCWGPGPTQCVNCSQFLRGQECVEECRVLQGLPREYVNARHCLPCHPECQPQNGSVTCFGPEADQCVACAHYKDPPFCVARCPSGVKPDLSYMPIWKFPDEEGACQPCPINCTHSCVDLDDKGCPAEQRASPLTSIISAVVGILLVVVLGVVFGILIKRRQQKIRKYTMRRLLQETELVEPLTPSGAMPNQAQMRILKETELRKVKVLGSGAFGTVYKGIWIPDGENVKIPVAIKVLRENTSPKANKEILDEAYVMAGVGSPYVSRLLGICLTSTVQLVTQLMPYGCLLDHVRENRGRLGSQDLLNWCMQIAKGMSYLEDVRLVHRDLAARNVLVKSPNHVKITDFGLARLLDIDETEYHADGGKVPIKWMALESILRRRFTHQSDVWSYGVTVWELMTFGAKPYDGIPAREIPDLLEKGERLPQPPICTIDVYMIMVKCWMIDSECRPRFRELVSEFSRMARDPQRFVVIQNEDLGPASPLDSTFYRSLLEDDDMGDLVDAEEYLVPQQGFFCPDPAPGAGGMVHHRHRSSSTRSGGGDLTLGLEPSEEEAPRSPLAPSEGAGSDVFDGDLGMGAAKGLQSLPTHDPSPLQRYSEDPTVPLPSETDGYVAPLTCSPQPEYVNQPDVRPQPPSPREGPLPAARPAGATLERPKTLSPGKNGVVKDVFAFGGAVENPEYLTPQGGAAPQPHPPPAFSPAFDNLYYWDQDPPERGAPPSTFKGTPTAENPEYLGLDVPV

As to `COc1ccccc1N1CCN(C(=O)N2CCOCC2)CC1`, the viability is 107% in test [1]; 107% (inactive) in test [3]; 86.9% (inactive) in test [4]; 73.8% (inactive) in [5]; 82.9% in test [6] (setting [16]); 73.8% in test [6] (setting [17]). In addition, the viability in test [12] was 95.9% (inactive); in test [13], 96.8% (inactive). Further, the Her2 level in test [2] was 87% (inactive). In test [6] (H69AR cells + 2 uM doxorubicin), the differential viability (reversal) is -9.12% (inactive). The inhibition is -1.95% (inactive) in test [7], -5.57% (inactive) in test [8] and 1.06% (inactive) in [14]. For the same molecule, the growth inhibition was -17.3% (inactive) in test [9] and -6.65% (inactive) in test [10]. In [11], the viability increase was -1.74% (inactive). Further, in test [15], the RAM network inhibition was 0.62% (inactive).
`O=C(Cn1cc2c(n1)CCCCC2)N1CCc2ccccc2C1`: the viability in test [1] is 116%; in [3], 116% (inactive); in test [4], 95% (inactive); in [5], 92.9% (inactive); in [6] (setting [16]), 89.8%; in [6] (setting [17]), 92.9%. Further, the viability was 86.2% (inactive) in test [12] and 84.7% (inactive) in [13]. The Her2 level in test [2] is 114% (inactive). Also, the differential viability (reversal) in test [6] (H69AR cells + 2 uM doxorubicin) was 3.17% (inactive). Further, the inhibition in [7] was -2.18% (inactive); in test [8], -3% (inactive); in test [14], 1.98% (inactive). Moreover, the growth inhibition was 7.48% (inactive) in [9] and 10.6% (inactive) in test [10]. Besides, the viability increase in test [11] is 1.54% (inactive). Besides, the RAM network inhibition in test [15] is 6.93% (inactive).
Turning to `CCCCN(CCCC)CCn1cnc2c([nH]c3ccc(OC)cc32)c1=O`, the viability is 76% in [1]; 76% (inactive) in test [3]; 121% (inactive) in test [4]; 80.2% (inactive) in [5]; 92.9% in [6] (setting [16]); 80.2% in test [6] (setting [17]). The viability was 82.8% (inactive) in test [12] and 86.2% (inactive) in test [13]. For the same molecule, the Her2 level in test [2] was 90.5% (inactive). For the same molecule, in [6] (H69AR cells + 2 uM doxorubicin), the differential viability (reversal) was -12.8% (inactive). Also, the inhibition was -1.67% (inactive) in test [7], 2.17% (inactive) in test [8] and 0.545% (inactive) in [14]. Moreover, the growth inhibition was -6.29% (inactive) in test [9] and 3.9% (inactive) in test [10]. Besides, in test [11], the viability increase is -3.78% (inactive). Also, the RAM network inhibition in test [15] is 2.03% (inactive).
Regarding `COC(=O)CSC1=C(C#N)C(c2ccc(F)cc2)CC(=O)N1` (configuration not stated), the viability is 109% in test [1]; 109% (inactive) in [3]; 101% (inactive) in test [4]; 80.8% (inactive) in test [5]; 80.6% in test [6] (setting [16]); 80.8% in [6] (setting [17]). Also, the values for the viability in test [12] and in test [13] were 100% (inactive) and 95.9% (inactive), respectively. The Her2 level in [2] is 105% (inactive). Also, the differential viability (reversal) in [6] (H69AR cells + 2 uM doxorubicin) was 0.195% (inactive). Further, the values for the inhibition in test [7], in test [8] and in test [14] were -4.93% (inactive), -4.75% (inactive) and 0.905% (inactive), respectively. In addition, the growth inhibition in test [9] was 9% (inactive); in test [10], -15.4% (inactive). The viability increase in [11] was -0.35% (inactive). Further, the RAM network inhibition in test [15] was -1.71% (inactive).
For `O=C(NCCN1C(=O)C2C3C=CC(C3)C2C1=O)N1CCCCC1` (configuration not stated), the viability in [1] is 122%; in [3], 122% (inactive); in test [4], 100% (inactive); in test [5] it was 103% (inactive); in test [6] (setting [16]), 96.5%; in test [6] (setting [17]), 103%. Also, the figures for the viability in [12] and in [13] were 102% (inactive) and 95.1% (inactive), respectively. Further, the Her2 level in test [2] was 112% (inactive). Further, the differential viability (reversal) in test [6] (H69AR cells + 2 uM doxorubicin) is 6.97% (inactive). For the same molecule, the figures for the inhibition in [7], in [8] and in [14] were 4.93% (inactive), -4.83% (inactive) and 2.13% (inactive), respectively. Moreover, the growth inhibition is -11.7% (inactive) in test [9] and 0.245% (inactive) in test [10]. For the same molecule, the viability increase in [11] is -0.67% (inactive). For the same molecule, the RAM network inhibition in [15] is 3.08% (inactive).
As for `CCOC(=O)c1ccc(NC(=O)Cn2cc3c(n2)CCC(C)C3)cc1` (configuration not stated), the viability was 91.5% in test [1]; 91.5% (inactive) in test [3]; 91.4% (inactive) in [4]; 91.9% (inactive) in test [5]; 99.5% in [6] (setting [16]); 91.9% in test [6] (setting [17]). In addition, the viability in test [12] was 102% (inactive); in test [13], 106% (inactive). Moreover, the Her2 level in test [2] is 92% (inactive). The differential viability (reversal) in test [6] (H69AR cells + 2 uM doxorubicin) is -7.62% (inactive). Further, the inhibition in [7] is -2.8% (inactive); in test [8], -2.13% (inactive); in test [14], 1.92% (inactive). Besides, the results for the growth inhibition in [9] and in test [10] were -3.82% (inactive) and 5.5% (inactive), respectively. Besides, the viability increase in test [11] is 0.35% (inactive). For the same molecule, in [15], the RAM network inhibition is 6.92% (inactive).

The values above are taken from PubChem BioAssay.
